# In the library only some 3.9% were active in any assay of this set; here they are far more common.
# ALR inh: inhibitors of human ALR sulfhydryl oxidase, primary screen, biochemical, H2O2 detection, HRP-luminol luminescence, single point; FAD-linked sulfhydryl oxidase ALR (Homo sapiens), P55789; purified ALR, DTT oxidation; inhibition, % (concentration not given with the values); 290,000 compounds, 3.8% hits; AID 485317, 2010;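 active = mean replicate inhibition above about 79%, with every replicate also reaching it, limit read from the data; inconclusive = only one of the two criteria met; inactive = mean below limit and not every replicate reaching it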
# Target sequence (P55789 whole entry, looked up): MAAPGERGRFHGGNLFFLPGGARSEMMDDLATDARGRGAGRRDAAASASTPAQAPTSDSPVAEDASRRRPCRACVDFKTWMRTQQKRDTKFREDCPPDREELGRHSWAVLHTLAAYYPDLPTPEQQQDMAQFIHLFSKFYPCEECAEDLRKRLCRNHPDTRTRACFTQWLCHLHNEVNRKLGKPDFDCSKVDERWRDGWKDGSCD
# NTR1 ag: agonists of human NTR1, primary screen, imaging, U2OS cells, beta-arrestin-GFP, high content; Neurotensin receptor type 1 (Homo sapiens), P30989; NTR1-U2OS beta-arrestin-GFP spot imaging, agonist mode; activation, % at 20 µM; 330,000 compounds, 0.17% hits;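 active = activation at or above 40% of the spot to cytoplasm intensity ratio, with at least 20 cells analyzed; inconclusive = wells under 20 cells, flagged as cytotoxic or low count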;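 note: 0% = DMSO without peptide and 100% = 100 nM NTR1 peptide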
# UBC9 SUMO inh: inhibitors of in vitro SUMOylation cascade, primary screen, biochemical, HTRF, uHTS; AID 2006, 2009; HTRF SUMOylation assay, SAE1/SAE2 + UBC9; inhibition, % at 35 µM; SUMO-conjugating enzyme UBC9 (Homo sapiens), P63279; 290,000 compounds, 0.36% hits; in the data active = inhibition above about 50%, passing the limit was not always enough; inconclusive = no clear call, values can overlap the other calls
# Target sequence (P63279 whole entry, looked up): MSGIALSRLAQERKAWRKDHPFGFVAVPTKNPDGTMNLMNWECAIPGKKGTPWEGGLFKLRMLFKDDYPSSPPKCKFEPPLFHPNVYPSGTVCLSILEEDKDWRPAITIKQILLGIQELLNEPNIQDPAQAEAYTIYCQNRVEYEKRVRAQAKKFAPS
# Cardio protect: cardioprotection against H2O2-induced cell death, primary screen, uHTS, H9c2 cells, ATPLite luminescence; 360,000 compounds, 0.63% hits; protection from H2O2 cell death, % at 20 µM; H9c2 cardiomyocytes, H2O2 injury protection, 2 h;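 active = compounds giving at least 50% protection of heart cells from peroxide-induced death in the single-dose screen, raw or plate-pattern-corrected value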;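 note: 0% = DMSO wells with peroxide and 100% = DMSO wells without peroxide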
# Active calls of the source: *; ? = inconclusive; . = no result shown.
SMILES,ALR inh,NTR1 ag,UBC9 SUMO inh,Cardio protect
COc1ccc(O)c(/C=N/Nc2nc3ccccc3[nH]2)c1,98.9*,2.5,8.6,-2.7
Cc1oc2c(c(C)cc3oc(=O)c(CC(=O)N[C@H](C(=O)O)C(C)C)c(C)c32)c1C,7.0,0.5,50.8*,2.2
O=S(=O)(Nc1cccc2ncccc12)c1cccs1,-9.2,31.5,-77.2,42.8
Oc1ccccc1CNc1ccc2c(c1)OCCO2,99.1*,0.9,16.3,-7.2
CCCc1cc(-c2[nH]ncc2-c2ccc3c(c2)OCCCO3)c(O)cc1O,68.4,43.6*,-2.7,4.2
CC(C)(C)C(=O)OC/C(N)=N/OC(=O)c1ccc(Cl)c(Cl)c1,-6.4,-0.4,-2.7,-5.0
COc1ccc(C(=O)CCC(=O)N2CCN(c3ccc(C)cc3)C(C)C2)cc1 (configuration not stated),99.0*,-1.0,0.1,-7.3
Cc1ccc(Nc2nnc(SC3CCOC3=O)s2)cc1 (configuration not stated),5.0,3.5,-13.3,-0.7
O=C1CSC(c2cccc([N+](=O)[O-])c2)N1c1ccccc1F (configuration not stated),-9.5,-1.2,11.9,-6.2
CCC1C(=O)N=C(SCC(=O)Nc2ccccc2)NC1=O (configuration not stated),99.3*,-1.8,-1.9,7.5
Cc1c(NC(=O)c2cc(-n3cnnc3)ccc2Cl)cccc1-c1nc2ccccc2s1,87.5*,8.6,8.4,-14.5
CCC(=O)NCCSc1c[nH]c2ccccc12,56.4,0.0,-16.5,6.8
COc1ccc2c(/C=N/Nc3ccc(C(=O)O)cc3)c[nH]c2c1,88.1*,1.7,11.8,-0.8
O=C(Nc1ccc(N2CCCC2)cc1)C(Cl)c1ccccc1 (configuration not stated),97.8*,2.2,10.9,-14.0
c1ccc(C2Oc3ccccc3C3CC(c4cccs4)=NN32)cc1 (configuration not stated),97.7*,-2.5,17.0,9.7
COc1cc(/C=N/NC(=O)c2cccc(S(=O)(=O)N3CCCC3)c2)cc(OC)c1O,99.1*,-0.5,.,5.1
c1ccc(COCCCn2cc(-c3ccccc3)nn2)cc1,1.8,3.7,8.2,8.5
CC(C)(C)OC(=O)NCC(=O)N1CCC(C(=O)O)CC1,-10.9,1.3,3.1,12.7
COc1ccc(N=C2C(=O)N3CCCc4cccc2c43)cc1,98.6*,-0.9,-16.6,2.7
CC(C)OC(=O)CSc1nnc(-c2cnccn2)n1-c1ccccc1,1.3,0.3,-2.0,10.6
CCOc1ccc(NC(=O)CSc2nnc(C3CC3)n2N)cc1,98.0*,0.6,15.6,-1.6
COCCNC(=O)CSc1c2c(nc3ccc(Cl)cc13)CCCC2,98.4*,-2.0,-0.2,-4.6
S=C(Nc1ccc2nccnc2c1)N1CCOCC1,-21.9,1.8,89.0*,-1.8
Cc1onc(-c2c(F)cccc2Cl)c1C(=O)Nc1nnc(C(F)(F)F)s1,1.0,1.9,11.7,-14.2
Cc1nc(C)c(-c2csc(Nc3ccc(N)cc3)n2)s1,51.4,2.0,4.4,10.7
SMILES,ALR inh,NTR1 ag,UBC9 SUMO inh,Cardio protect
Cc1ccc(S(=O)(=O)N/N=C\c2cc3c(cc2Br)OCO3)cc1,.,-0.7,7.6,-2.3
COc1ccc(-c2nc(CS(=O)(=O)CC(=O)NCc3ccccc3Br)c(C)o2)cc1,98.4*,11.1,9.6,1.8
Cc1ccc(-c2ccc(CCC(=O)O)n2-c2ccc(O)cc2)cc1,87.2*,0.6,5.0,2.8
CCC(C)NC(=O)Nc1ccc(Br)cc1 (configuration not stated),-0.2,-0.2,1.1,-2.4
Cc1cccc(Nc2nccc(N(C)C)c2C#N)c1,5.0,0.2,-2.9,0.2
CC1(C)Nc2ccccc2N(CC(=O)N2CCCCC2)C1=O,98.4*,1.2,-6.6,-0.8
CCOc1ccc(CN2CCN(Cc3cccn3-c3cccnc3)CC2CCO)cc1 (configuration not stated),0.7,0.2,4.1,-3.0
COc1cc(/C=C2/NC(=O)N(c3cccc(Cl)c3)C2=O)ccc1O,6.6,3.1,14.7,-4.0
COc1cc(Cl)c(C)cc1NC(=O)c1ccccc1NC(=O)CN1CCN(c2ccccn2)CC1,.,.,.,23.3
S=C(Nc1nc2c(s1)CCCC2)NC1CC1,85.9*,2.6,11.3,-7.9
CCCc1c(O)nc(SCC(=O)NCCc2ccc(OC)c(OC)c2)[nH]c1=O,98.1*,0.8,-3.4,9.1
Cc1ccc(NC(=O)CSc2nc(=O)n(CCCN3CCOCC3)c3c2CCCC3)cc1,97.5*,0.1,.,-1.0
COc1ccc(NC(=O)CSc2c3c(nc4cc(Cl)ccc24)CCCC3)cc1OC,98.6*,5.2,-7.5,-14.9
CCc1ccc(CN(C)CCc2ccccn2)cc1,2.2,-1.0,4.9,1.7
CC(=O)c1c(C)[nH]c(C(=O)CN2CCN(S(=O)(=O)c3ccc(C(C)C)cc3)CC2)c1C,.,2.9,.,-12.7
Cc1ccc2nc(C)c(C)nc2c1N,1.8,-1.0,-9.4,4.7
COc1ccc(CCNC(=O)CS(=O)Cc2nc(-c3ccccc3F)oc2C)cc1OC (configuration not stated),99.1*,-0.9,3.8,4.6
CCn1c(C)c(C)c2cc(C(=O)N3CCCC3)ccc21,36.2,-0.5,5.0,-2.1
CCCN(CCC)c1ccc(/C=N/NC(=O)CN2CCOCC2)cc1,99.1*,-0.5,14.0,1.7
Cc1nn(CCc2n[nH]c(=S)n2-c2ccc(F)c(Cl)c2)c(C)c1[N+](=O)[O-],91.5*,1.6,5.5,6.2
CN(C)Cc1c(O)ccc2c3c(c(=O)oc12)CCCCC3,89.8*,-1.2,48.0,11.3
O=C(O)CCC(=O)N1N=C(c2c(-c3ccccc3)c3cc(Cl)ccc3[nH]c2=O)CC1c1cccs1 (configuration not stated),-0.3,-0.5,23.5,14.6
CC(C)(C)[C@@H]1CCC(=O)N(CC[C@H](Sc2ccccc2)c2ccccc2)CC1,-11.3,7.9,0.7,-13.9
CCCNC(=O)CS(=O)(=O)Cc1nc(-c2ccccc2C)oc1C,-20.4,-0.4,-9.1,-2.5
COc1ccc(S(=O)(=O)Nc2cc(C(C)C)c(O)cc2C)cc1,?,0.9,-1.3,2.5
CCCc1cc(=O)[nH]c(Nc2ccc(N3CCCCC3)cc2)n1,97.7*,7.8,-17.9,-12.2
O=C1CCCc2cc3c(cc21)CC1(C3)Cc2cc3c(cc2C1)C(=O)CCC3,-3.9,7.3,82.2*,-15.3
COc1ccc(NC(=O)CCSCCC(=O)Nc2ccc(OC)cc2OC)c(OC)c1,97.4*,-0.6,-0.8,-4.5
S=c1[nH]cnc2scc(-c3ccc(Br)cc3)c12,-8.1,6.1,3.3,38.4

# From PubChem BioAssay
